The text below walks through data of PubChem BioAssay (NCATS).

Values without a mark were called inactive. Inconclusive results are not listed. Calls of active or inactive are those of the source. Unless noted, the call rests on the fitted dose curve; in most records, active means well fitted curve in the direction sought with a large enough effect; inconclusive means small, poorly fitted or top-dose-only effect, or another doubt; inactive means no such curve, though single readings can be large; an effect the other way counts as inactive or inconclusive. Bounds are passed on as bounds.

Experiment [1] in a line: AP1 Signaling Pathway (AID 357; active means well fitted curve in either direction with a large enough effect, not every such curve was filed as active; further: on the % scale 0 is the no-effect control and ±100 the full control effect). To be noted: ME-180 AP-1-bla reporter, EGF-induced, beta-lactamase ratio, 5 h; at 7.69 µM (top of the series) unless noted. In short, it runs like this: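 AP-1-bla ME-180 cells with beta-lactamase reporter under AP-1 response element, stimulated with EC50 EGF; compounds titrated, 5 hours at 37 degrees Celsius. CCF4 read at 460/530 nm ratio; positive and negative modulators judged by AC50.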

The target of experiment [2] is Cytochrome P450 1A2 (Homo sapiens) (UniProt P05177). The experiment in a line: p450-cyp1a2 (AID 410; calls by dose curve; further: potency means the concentration at half of the fitted maximal effect;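 on activity change, negative = inhibition: -100% = full effect of reference inhibitor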). Put shortly: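 O-Demethylation of luciferin 6' methyl ether by human CYP1A2 is monitored as luciferase luminescence. Substrate sits at Km (100uM); enzyme is 20nM. Values are scaled to 57 uM furafylline as maximal inhibition.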
Chain of Cytochrome P450 1A2 (Homo sapiens) (P05177 whole entry, looked up): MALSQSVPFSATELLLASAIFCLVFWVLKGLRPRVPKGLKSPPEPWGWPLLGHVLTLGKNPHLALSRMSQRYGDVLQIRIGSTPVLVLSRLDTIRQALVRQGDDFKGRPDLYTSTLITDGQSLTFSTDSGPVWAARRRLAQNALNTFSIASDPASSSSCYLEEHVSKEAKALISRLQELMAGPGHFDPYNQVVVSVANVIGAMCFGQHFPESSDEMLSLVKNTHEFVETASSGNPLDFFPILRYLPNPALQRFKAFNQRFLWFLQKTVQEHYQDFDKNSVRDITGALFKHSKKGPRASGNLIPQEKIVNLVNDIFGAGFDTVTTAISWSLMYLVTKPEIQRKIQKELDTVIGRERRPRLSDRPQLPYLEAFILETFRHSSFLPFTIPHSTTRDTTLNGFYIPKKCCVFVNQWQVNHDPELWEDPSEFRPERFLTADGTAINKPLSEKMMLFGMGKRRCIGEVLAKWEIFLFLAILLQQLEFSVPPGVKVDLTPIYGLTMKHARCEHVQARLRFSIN
The nature of experiment [3]: NFAT Signaling Pathway (AID 444; active means well fitted curve in either direction with a large enough effect, not every such curve was filed as active;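 further: carbachol stimulus at about its EC50 of 1 µM final; on the % scale 0 is the no-effect control and ±100 the full control effect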). To be noted: Jurkat NFAT-bla M1, carbachol, beta-lactamase ratio, 5 h; at 7.69 µM (top of the series) unless noted. In short, it runs like this:
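Jurkat cells with NFAT-driven β-lactamase reporter and co-expressed M1 receptor, stimulated with carbachol (final 1 uM, ~EC50), compound titration, 5 h at 37 °C. CCF4 loaded 1 h at RT; 460/530 nm ratio gave %activity and AC50.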

Experiment [4] is described as follows: Stat Signaling Pathway (AID 446; active means well fitted curve in either direction with a large enough effect, not every such curve was filed as active;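 further: ME-180 cervical cancer cells given 40 pM IL-6 alongside compound; SIE-controlled beta-lactamase reporter measured as 460/530 nm FRET emission ratio; on the % scale 0 is the no-effect control and ±100 the full control effect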). Conditions: ME-180 (cervical carcinoma) SIE beta-lactamase reporter, IL-6 stimulated, 5 h; at 7.69 µM (top of the series) unless noted. Put shortly: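 Emission at 460 and 530 nm (excitation 405 nm) reports SIE-controlled beta-lactamase in ME-180 cells. Cells received compound with 40 pM IL-6 for 5 hrs at 37 C; data scaled between 300 pM IL-6 and 125 nM JAK-inhibitor controls.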

Experiment [5] addresses Mitogen-activated protein kinase 10 (Mus musculus) (UniProt Q61831). The experiment in a line: JNK3 AlphaScreen Assay (AID 530; active means well fitted curve in either direction with a large enough effect, not every such curve was filed as active;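 further: kinase came from lysate of stimulated human HepG2 cells; signal reports phosphorylation of biotinylated GST-cJun 1-79 at Ser73 with 10 µM ATP; on the % scale 0 is the no-effect control and ±100 the full control effect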). Put shortly:
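Activity was read by AlphaScreen after JNK3-containing HepG2 lysate (cytokine pre-activated) phosphorylated biotinylated GST-cJun with 10 uM ATP at room temperature. Phospho-Ser73 cJun antibody with Protein-A acceptor beads provided detection.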

For experiment [6], the target named is 3',5'-cyclic-AMP phosphodiesterase 4B (Homo sapiens) (UniProt Q07343). In words: qHTS Assay for Inhibitors of PDE-IV (AID 607; active means well fitted activation curve with a large enough effect in the main read-out, with a control signal flat, not every such curve was filed as active; further: % of control where 0% means no effect). In short, it runs like this: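 The readout is membrane depolarisation from a cAMP-sensing CNG channel, detected with a potential dye at ex 535/em 590. Cells were HEK293-derived (endogenous PDE-IV) at 1000 cells/well, titrated up to 22.9 uM final.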
Chain of 3',5'-cyclic-AMP phosphodiesterase 4B (Homo sapiens) (Q07343 whole entry, looked up): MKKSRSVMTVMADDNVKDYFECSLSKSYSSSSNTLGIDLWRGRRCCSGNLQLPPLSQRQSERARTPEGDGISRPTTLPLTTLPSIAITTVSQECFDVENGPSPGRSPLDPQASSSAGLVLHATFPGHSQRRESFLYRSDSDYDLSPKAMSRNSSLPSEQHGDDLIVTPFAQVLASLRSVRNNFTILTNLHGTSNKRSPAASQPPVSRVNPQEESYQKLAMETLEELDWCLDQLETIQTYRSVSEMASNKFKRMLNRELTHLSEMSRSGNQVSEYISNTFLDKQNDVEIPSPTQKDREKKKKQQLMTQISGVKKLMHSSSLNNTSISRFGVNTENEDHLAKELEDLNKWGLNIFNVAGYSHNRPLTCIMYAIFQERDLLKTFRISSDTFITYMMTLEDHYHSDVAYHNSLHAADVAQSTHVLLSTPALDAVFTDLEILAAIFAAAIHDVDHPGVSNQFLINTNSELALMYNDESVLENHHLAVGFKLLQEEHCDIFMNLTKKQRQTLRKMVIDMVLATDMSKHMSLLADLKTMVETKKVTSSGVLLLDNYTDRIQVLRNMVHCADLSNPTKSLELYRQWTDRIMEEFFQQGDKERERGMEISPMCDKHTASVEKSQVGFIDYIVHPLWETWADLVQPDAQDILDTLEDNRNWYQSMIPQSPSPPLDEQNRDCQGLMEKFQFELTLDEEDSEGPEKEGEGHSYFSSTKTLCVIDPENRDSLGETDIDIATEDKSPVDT

The target of experiment [7] is Cytochrome P450 2C19 (Homo sapiens) (UniProt P33261). The experiment in a line: qHTS Assay for Inhibitors and Substrates of Cytochrome P450 2C19 (AID 899). Further: on the % scale 0 is the no-effect control and ±100 the full control effect; nearly all actives have a fitted effect of over 60% in size. Put shortly: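 Signal comes from luciferase acting on luciferin released by CYP2C19-mediated hydroxylation of Luciferin-H EGE, 10uM (KM). Assay mix: 5nM enzyme, 50mM KPO4; 60 min at 37C with NADPH regeneration. Data normalized against 57uM ketoconazole.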

Experiment [8] has as its target Glucocorticoid receptor (Homo sapiens) (UniProt P04150). In words: GR-GFP Redistribution (AID 450;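 active means compounds whose dose series gives a full or clear partial fitted curve of increased nuclear translocation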; further: potency means the concentration at half of the fitted maximal effect). Conditions: U2OS GR-GFP nuclear translocation, laser cytometry, 2 h.
Experiment [9] has the same target. The experiment in a line: GR-EFC Redistribution (AID 451; calls by dose curve; further: potency means the concentration at half of the fitted maximal effect). To be noted: CHO-K1 GR-EFC translocation, beta-gal luminescence, 2 h. Put shortly:
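CHO-K1 cells expressing nuclear EA and GR-ED fragments of b-gal; compounds titrated up to 46 uM final, 2 h at 37 C. GR nuclear translocation read as complemented b-gal luminescence after 1 h RT detection.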

In experiment [10] the target is Guanine nucleotide-binding protein G(i) subunit alpha-1 (Homo sapiens) (UniProt P63096). In words: qHTS Assay for Inhibitors of RGS12 GoLoco Motif Activity (Green Fluorophore) (AID 879).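 Further: 0% = labeled peptide with Gαi1 and full inhibition = labeled peptide alone without protein; negative values mean loss of peptide binding seen as reduced polarization.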 Put shortly:
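A drop in FITC polarization marked displacement of the FITC-tagged RGS12 GoLoco peptide (10 nM) from Gαi1 (50 nM). Compounds were incubated 10 min at room temperature in Tris pH 7.5 buffer containing 150 mM NaCl, 0.1 mM GDP and 0.05% NP40; unlabeled peptide titration served as control.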

The target of experiment [11] is Cytochrome P450 3A4 (Homo sapiens) (UniProt P08684). In words: qHTS Assay for Activators of Cytochrome P450 3A4 (AID 885). Further: nearly all actives have a fitted effect of over 65% in size. Put shortly:
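Activators are scored by enhanced luminescence from CYP3A4 conversion of luciferin-PPXE (25uM, equal to KM) to luciferin, after 60 min at RT with an NADPH-regenerating system.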

The nature of experiment [12]: qHTS Assay for Identification of Small Molecule Agonists for Thrombopoietin (TPO) Signaling Pathway (AID 917). Further: on the % scale 0 is the no-effect control and ±100 the full control effect. In short, it runs like this: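 Quantitative HTS for pathway activators: compounds were pin-transferred onto IL-3-starved Ba/F3 cells expressing human TPO receptor, TPO was added at its EC50 (26 pM final), and after 24 hrs at 37 C reporter luciferase was measured.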

In experiment [13] the target is Muscarinic acetylcholine receptor M1 (Rattus norvegicus) (UniProt P08482). The experiment in a line: qHTS Assay for Antagonists of Acetylcholine Muscarinic M1 Receptor: Measurement of IP-One Response (AID 944). Further: nearly all actives have a fitted effect of over 75% in size. In short, it runs like this:
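Antagonist mode with rat M1 receptor transfected into CHO cells. Compound is added first for 10 min, carbachol at its EC80 follows for 30 min, and lysis reagents then allow TR-FRET detection of accumulated IP1.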

Experiment [14] deals with Pyruvate kinase (Leishmania mexicana) (UniProt Q27686). The experiment in a line: qHTS Validation Assay for Inhibitors of Leishmania Mexicana Pyruvate Kinase (AID 945).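 Further: 0% = DMSO only neutral control wells.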 In short, it runs like this:
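Eight-point qHTS titrations in triplicate, data normalized to DMSO neutral control. Reaction: 0.2 nM LmPYK E451W mutant, 0.5 mM PEP, 0.1 mM ADP, 7 mM MgCl2, pH 7.2, one hour at room temperature; luminescent ATP detection.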

Experiment [15] addresses Pyruvate kinase PKM (Homo sapiens) (UniProt P14618). The experiment in a line: qHTS Assay for Activators of Human Muscle Pyruvate Kinase (AID 954; active means well fitted curve in the direction sought with a large enough effect, not every such curve was filed as active;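 further: 0% = uninhibited enzyme and -100% = no enzyme or full thiadiazolimine inhibition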). Put shortly: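 PKM2, human, >95% pure, 0.1 nM; PEP 0.5 mM (Km), ADP 0.1 mM; 50 mM imidazole pH 7.2, 50 mM KCl, 0.01% Tween 20, 0.05% BSA; 1 h RT; luciferase luminescence readout.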
Experiment [16] deals with Alpha-galactosidase A (Homo sapiens) (UniProt P06280). In words: Counterscreen for Glucocerebrosidase Inhibitors: qHTS Assay for Human alpha-Galactosidase at pH 4.5 (AID 992). Further: 0% is about no effect. Put shortly:
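Fluorogenic 4-MU alpha-D-galactoside (80 uM) hydrolysis, 2 nM enzyme, pH 4.5 citrate buffer + 0.005% Tween-20; 20 min RT; NaOH/glycine pH 10 stop; Ex365/Em440. Compounds titrated 0.7 nM–77 uM; Hill-equation AC50.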

In experiment [17] the target is alpha-glucosidase (Oryza sativa, rice) (UniProt Q653V4). The experiment in a line: Counterscreen for Glucocerebrosidase Inhibitors: qHTS Assay for Rice alpha-Glucosidase at pH 5.0 (AID 997).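 Further: 0% = full activity with enzyme and -100% = basal without enzyme.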 In short, it runs like this: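 Endpoint fluorogenic assay at pH 5.0: compounds (0.7 nM to 77 uM) titrated against 4 nM rice enzyme and 400 uM 4-MU-alpha-glucoside for 20 min at room temperature; NaOH/glycine stop, read ex 365/em 440 nm, Hill-fitted AC50.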

Experiment [18] deals with Cytochrome P450 2C9 (Homo sapiens) (UniProt P11712). In words: qHTS Assay for Inhibitors and Substrates of Cytochrome P450 2C9 (AID 883). Further: on the % scale 0 is the no-effect control and ±100 the full control effect; nearly all actives have a fitted effect of over 60% in size. In short, it runs like this: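 Signal: luciferase luminescence reporting luciferin produced by CYP2C9. Conditions: 10nM enzyme, Luciferin-H 100uM at KM, 25mM KPO4, 37C, 60 min NADPH-driven reaction. Reference: 57uM sulphaphenazole as 100% inhibition.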
Chain of Cytochrome P450 2C9 (Homo sapiens) (P11712 whole entry, looked up): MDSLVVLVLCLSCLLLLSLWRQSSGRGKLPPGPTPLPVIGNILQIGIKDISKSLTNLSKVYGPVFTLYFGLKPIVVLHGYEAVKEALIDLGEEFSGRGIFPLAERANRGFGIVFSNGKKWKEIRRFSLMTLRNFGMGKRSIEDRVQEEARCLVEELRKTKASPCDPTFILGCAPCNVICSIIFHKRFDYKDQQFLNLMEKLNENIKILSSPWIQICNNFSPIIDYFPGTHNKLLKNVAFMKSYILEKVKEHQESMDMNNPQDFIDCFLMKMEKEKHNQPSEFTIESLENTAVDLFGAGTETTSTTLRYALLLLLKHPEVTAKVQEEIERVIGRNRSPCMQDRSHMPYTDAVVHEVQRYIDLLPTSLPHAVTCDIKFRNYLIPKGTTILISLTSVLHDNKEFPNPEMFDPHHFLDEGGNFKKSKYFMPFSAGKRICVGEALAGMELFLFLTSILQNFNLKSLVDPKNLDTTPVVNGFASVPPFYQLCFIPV

Chain of Alpha-galactosidase A (Homo sapiens) (P06280 whole entry, looked up): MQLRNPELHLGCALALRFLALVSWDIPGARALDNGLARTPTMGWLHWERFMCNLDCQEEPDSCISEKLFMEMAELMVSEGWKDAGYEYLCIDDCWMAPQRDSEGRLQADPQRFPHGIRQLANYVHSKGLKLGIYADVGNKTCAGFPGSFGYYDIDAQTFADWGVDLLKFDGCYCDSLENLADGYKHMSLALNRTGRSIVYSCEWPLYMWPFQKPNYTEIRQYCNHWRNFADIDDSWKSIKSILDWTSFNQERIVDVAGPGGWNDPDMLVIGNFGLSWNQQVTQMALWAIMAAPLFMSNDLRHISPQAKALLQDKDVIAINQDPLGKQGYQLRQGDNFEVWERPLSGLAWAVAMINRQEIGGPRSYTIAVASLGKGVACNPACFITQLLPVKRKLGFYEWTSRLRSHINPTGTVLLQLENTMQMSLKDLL
Chain of Pyruvate kinase (Leishmania mexicana) (Q27686 2-499 E452W): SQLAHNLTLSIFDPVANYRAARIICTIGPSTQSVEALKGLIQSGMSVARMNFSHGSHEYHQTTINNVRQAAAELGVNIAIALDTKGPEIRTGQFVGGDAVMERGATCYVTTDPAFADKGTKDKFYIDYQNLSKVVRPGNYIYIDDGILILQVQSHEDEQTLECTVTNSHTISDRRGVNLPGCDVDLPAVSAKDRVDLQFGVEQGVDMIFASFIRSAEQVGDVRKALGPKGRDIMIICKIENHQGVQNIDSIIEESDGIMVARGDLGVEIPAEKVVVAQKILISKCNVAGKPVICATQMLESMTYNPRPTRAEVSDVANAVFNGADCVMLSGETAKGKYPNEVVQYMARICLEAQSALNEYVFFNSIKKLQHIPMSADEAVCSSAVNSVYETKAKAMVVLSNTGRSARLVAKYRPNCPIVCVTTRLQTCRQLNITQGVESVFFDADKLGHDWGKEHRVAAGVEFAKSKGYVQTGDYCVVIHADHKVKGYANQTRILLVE
Chain of Glucocorticoid receptor (Homo sapiens) (P04150 whole entry, looked up): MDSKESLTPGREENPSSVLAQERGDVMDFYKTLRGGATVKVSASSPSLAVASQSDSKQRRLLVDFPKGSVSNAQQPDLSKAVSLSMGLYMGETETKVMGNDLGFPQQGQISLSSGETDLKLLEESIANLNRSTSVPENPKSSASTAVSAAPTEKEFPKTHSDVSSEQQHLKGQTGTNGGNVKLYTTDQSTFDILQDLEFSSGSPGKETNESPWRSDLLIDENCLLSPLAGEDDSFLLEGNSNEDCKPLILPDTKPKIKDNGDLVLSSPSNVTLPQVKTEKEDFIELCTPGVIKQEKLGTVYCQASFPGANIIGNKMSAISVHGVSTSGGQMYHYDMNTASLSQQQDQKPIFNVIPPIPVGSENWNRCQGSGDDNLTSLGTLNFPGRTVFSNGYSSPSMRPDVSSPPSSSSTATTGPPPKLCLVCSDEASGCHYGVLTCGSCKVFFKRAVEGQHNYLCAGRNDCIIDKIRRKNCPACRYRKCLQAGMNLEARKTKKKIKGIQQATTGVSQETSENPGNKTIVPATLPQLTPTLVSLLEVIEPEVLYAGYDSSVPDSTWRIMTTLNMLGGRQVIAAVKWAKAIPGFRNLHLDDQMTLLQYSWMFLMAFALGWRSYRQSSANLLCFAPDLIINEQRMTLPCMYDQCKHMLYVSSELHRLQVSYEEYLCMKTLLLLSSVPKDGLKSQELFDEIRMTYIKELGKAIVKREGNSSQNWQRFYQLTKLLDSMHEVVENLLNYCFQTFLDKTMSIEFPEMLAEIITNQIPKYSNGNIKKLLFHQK
Chain of Pyruvate kinase PKM (Homo sapiens) (P14618 whole entry, looked up): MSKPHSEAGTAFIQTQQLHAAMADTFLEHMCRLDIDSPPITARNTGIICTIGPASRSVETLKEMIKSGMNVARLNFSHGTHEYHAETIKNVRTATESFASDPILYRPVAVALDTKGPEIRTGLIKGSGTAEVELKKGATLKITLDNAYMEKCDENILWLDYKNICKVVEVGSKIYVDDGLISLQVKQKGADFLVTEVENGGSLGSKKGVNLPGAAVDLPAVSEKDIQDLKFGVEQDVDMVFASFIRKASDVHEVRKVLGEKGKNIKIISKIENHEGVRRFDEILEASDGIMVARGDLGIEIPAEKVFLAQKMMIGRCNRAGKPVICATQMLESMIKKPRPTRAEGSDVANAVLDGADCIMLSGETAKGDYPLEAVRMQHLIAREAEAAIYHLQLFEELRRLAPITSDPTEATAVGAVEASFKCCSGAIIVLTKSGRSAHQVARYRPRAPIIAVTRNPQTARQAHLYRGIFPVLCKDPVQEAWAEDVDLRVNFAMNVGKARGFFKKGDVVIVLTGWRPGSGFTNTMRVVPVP
Chain of Guanine nucleotide-binding protein G(i) subunit alpha-1 (Homo sapiens) (P63096 whole entry, looked up): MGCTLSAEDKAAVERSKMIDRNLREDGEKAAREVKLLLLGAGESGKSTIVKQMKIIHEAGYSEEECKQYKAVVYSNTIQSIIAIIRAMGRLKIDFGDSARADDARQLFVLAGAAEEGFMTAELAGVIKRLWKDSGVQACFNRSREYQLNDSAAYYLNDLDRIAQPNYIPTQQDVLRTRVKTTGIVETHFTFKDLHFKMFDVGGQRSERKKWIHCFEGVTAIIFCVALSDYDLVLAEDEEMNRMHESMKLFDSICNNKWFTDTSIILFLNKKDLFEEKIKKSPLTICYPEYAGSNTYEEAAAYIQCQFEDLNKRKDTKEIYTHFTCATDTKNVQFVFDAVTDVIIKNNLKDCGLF
Chain of Cytochrome P450 3A4 (Homo sapiens) (P08684 whole entry, looked up): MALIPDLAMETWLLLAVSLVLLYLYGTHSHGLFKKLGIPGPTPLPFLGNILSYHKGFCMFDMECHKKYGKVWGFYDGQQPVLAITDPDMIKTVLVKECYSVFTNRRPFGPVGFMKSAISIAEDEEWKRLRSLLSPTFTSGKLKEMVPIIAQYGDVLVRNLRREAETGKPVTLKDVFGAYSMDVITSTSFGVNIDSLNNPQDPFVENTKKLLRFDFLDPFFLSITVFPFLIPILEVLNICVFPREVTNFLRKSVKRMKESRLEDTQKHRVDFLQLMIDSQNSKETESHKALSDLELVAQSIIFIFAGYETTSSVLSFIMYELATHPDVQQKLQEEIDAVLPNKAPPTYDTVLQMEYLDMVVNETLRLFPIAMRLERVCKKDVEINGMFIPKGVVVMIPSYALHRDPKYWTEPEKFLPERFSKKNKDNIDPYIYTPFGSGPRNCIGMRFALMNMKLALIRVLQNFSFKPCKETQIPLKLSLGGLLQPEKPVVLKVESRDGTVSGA

For the compound `COc1cc2c3cc1Oc1cc(ccc1O)C[C@@H]1c4c(cc(OC)c(O)c4Oc4ccc(cc4)C[C@H]3[N+](C)(C)CC2)CC[N+]1(C)C`, the activity change, negative = inhibition in [1] was 5.87%; in [3], 0.638%. The Potency result in experiment [2], in experiment [5], in [6] and in [7] was “inactive” throughout. In addition, the activity, negative = inhibition in [4] was 21.4%.

As to `COC(=O)[C@H](N)Cc1ccc(Cl)cc1`, the activity change, negative = inhibition was 4.51% [at 38 µM] in experiment [1] and 3.08% [at 38 µM] in [3]. Further, the results for the Potency in experiment [2], in experiment [8] and in experiment [9] were 3.16 µM (active), over 46 µM and over 46 µM, respectively. Further, the Potency result in experiment [5], in [6], in experiment [11], in experiment [13] and in [17] was “inactive” throughout. In addition, the result in experiment [10], in experiment [12], in [14], in experiment [15] and in [16] was inactive.

Consider `CCN(CC)[C@@H](C)C(=O)N1c2ccccc2Sc2ccccc21`, for which the activity change, negative = inhibition in [1] is 14.4% [at 38 µM]; in experiment [3], -74.6% [at 38 µM] (active). Further, the Potency entry in [2], in experiment [5], in [6] and in experiment [18] was “inactive” each time. Moreover, the Potency in experiment [8] and in [9] was over 46 µM in each case.

Take `O=C(Nc1ccccc1)N1CCC2(CC1)CCN(C(=O)c1ccco1)CC2`: the activity change, negative = inhibition was -11.7% in [1] and -5.38% in experiment [3]. The Potency in experiment [2] was 10 µM (active); in experiment [9], over 46 µM. Also, in experiment [4], the activity, negative = inhibition is 15.9%. Moreover, the Potency entry in experiment [5] and in experiment [6] was “inactive” in each case.

Consider `C[C@@]12C=CC(=O)C=C1CC[C@@H]1C2=CC[C@]2(C)[C@@H]1CC[C@H]2C(=O)CN1CCN(c2cc(N3CCCC3)nc(N3CCCC3)n2)CC1`, for which the activity change, negative = inhibition was 13.8% [at 38 µM] in experiment [1] and -21.1% [at 38 µM] in [3]. Further, the Potency in [2] is 12.6 µM (active); in experiment [9], over 46 µM. Besides, the activity, negative = inhibition in [4] was 9.08% [at 38 µM]. The Potency result in experiment [6] and in [17] was “inactive” each time. For the same compound, the compound was classed as inactive in [12], in experiment [14], in experiment [15] and in [16].

As for `CCCCCCCCCCCCCCCC(=O)NC[C@@H](COP(=O)([O-])OCC[N+](C)(C)C)OCC`, the activity change, negative = inhibition in experiment [1] was -23.3% [at 38 µM]; in experiment [3] it was 16.7% [at 38 µM] (active). Besides, the Potency result in [2], in [5], in experiment [6], in [18], in [11] and in experiment [17] was “inactive” throughout. Also, the Potency in experiment [8] and in experiment [9] was over 46 µM in each case. The call in experiment [10], in experiment [12], in [14], in experiment [15] and in [16] was inactive.
